Assay results: PubChem BioAssay
This is one part of the list. Calls of active or inactive are those of the source.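 How the source made its calls, unless noted: active means inhibition above the mean over all tested compounds plus 3 SD, which no compound reached; inactive means the rest.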

Assays:
[1] = molecular target: Glutathione S-transferase omega-1 (Homo sapiens) (UniProt P78417); test: recombinant GSTO1 blockers, retest – biochemical, fluorescence polarization, triplicate, counter-screen for RBBP9 inhibitor project, confirmation (AID 2176;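 active means inhibition above the primary screen's cutoff, its mean inhibition plus 3 SD, cut at about 35% in these data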;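 further: loss of polarization as inhibitors block binding of rhodamine sulfonate ester activity probe; 0% = GSTO1 with DMSO and 100% = wells lacking GSTO1 enzyme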); details: recombinant GSTO1, probe fluorescence polarization; at 5.96 µM; stronger effect = higher value
[2] = test system: HIV-1 integrase (multimerization); test: stimulation of HIV-1 integrase oligomerization – biochemical, TR-FRET, counter-screen for LEDGF/p75 integration inhibitor project (AID 1053131; in the data active means activation above about 8.9%); details: TR-FRET HIV-1 integrase multimerization, at 7.7 µM, stronger effect = higher value
[3] = compounds disturbing TR-FRET signal readout – biochemical, HIV-1 IN multimerization, artefact control for LEDGF/p75-dependent integration inhibitor project, confirmation (AID 1053135); details: TR-FRET optical interference counterscreen, at 7.7 µM, stronger effect = higher value;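 further: 0% = integrase with antibodies and DMSO and 100% = antibodies without integrase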
[4] = test system: HIV-1 integrase / human LEDGF/p75 complex; test: blockers of LEDGF/p75-dependent integrase activity – biochemical, TR-FRET, confirmation (AID 1053136; in the data active means inhibition above about 14%); details: TR-FRET LEDGF/p75-dependent HIV-1 integration, at 3.7 µM, stronger effect = higher value
[5] = test system: Fam108b (Abhd17b) serine hydrolase [Mus musculus]; test: inhibition of Fam108b (Abhd17b) hydrolase – biochemical, fluorescence polarization, triplicate, counter-screen for RBBP9 inhibitor project, confirmation (AID 1978;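 active means inhibition above a limit from the primary screen, the mean over all compounds plus 3 SD, cut at about 19% in these data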;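 further: 0% = median of active Fam108b wells and 100% = catalytically dead S170A mutant; inhibitors free the probe so polarization falls as inhibition rises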); details: recombinant Fam108b, FP-Rh probe fluorescence polarization; at 9.51 µM; stronger effect = higher value
[6] = molecular target: Oxysterols receptor LXR-beta (Homo sapiens) (UniProt P55055); test: nonspecific reporter activation via LXR – cell-based, luminescence, HEK293, H. contortus campaign, counter-screen for hcDAF-12 agonist project, confirmation (AID 743027;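 active means mean percent activation of the reporter above a cutoff set as the average over tested compounds plus their standard deviation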); details: HEK293 Gal4-LXR tk-luc reporter, 24 h, at 6.8 µM, stronger effect = higher value, normalized: DMSO 0%, positive control 100%
[7] = test system: Nuclear hormone receptor DAF-12 (Haemonchus contortus); test: hcDAF-12 luciferase reporter activation, retest – cell-based, luminescence, HEK293, lit1-tk-luc, triplicate, confirmation (AID 743032;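 active means mean activation across triplicate tests above the threshold derived from the earlier primary screen, cut at about 5.5% in these data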;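 further: 0% = DMSO only wells and 100% = 3 µM Δ7-dafachronic acid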); details: HEK293 hcDAF-12 lit1-tk-luc reporter, at 6.8 µM, stronger effect = higher value, % of Δ7-dafachronic acid response
[8] = test system: TLR4-MyD88 interaction (human), BLA complementation; test: disruptors of TLR4 binding to MyD88 – cell-based, HeLa CL3-4, BLA complementation, FRET ratio, confirmation (AID 941;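 active means mean inhibition across three repeat runs above about 25% carried over from the earlier screen, limit read from the data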;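 further: plate controls were DMSO only for no effect and clavulanic acid blocking BLA at full dose for full effect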); details: CCF4 FRET ratio, at 8.4 µM, stronger effect = higher value
[9] = BLA reporter interference in HeLa cells – cell-based, full-length BLA, CCF4 FRET ratio, artefact control for TLR4-MyD88 binding inhibitor project, confirmation (AID 1237;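 active means mean inhibition over three repeats above about 26% taken from the earlier screen, limit read from the data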;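 further: HeLa cells stably expressing beta-lactamase reporter as counterscreen for TLR4-MyD88 inhibitors; 0% = DMSO and 100% = clavulanic acid full inhibition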); details: at 8.4 µM, stronger effect = higher value
[10] = molecular target: Peroxisome proliferator-activated receptor gamma (Homo sapiens) (UniProt P37231); test: retested PPARg-SRC-2 recruitment enhancers – biochemical, HTS, confirmation (AID 1297; in the data active means activation above about 22%;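 further: 0% = vehicle alone and 100% = reference agonist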); details: biochemical SRC-2 recruitment by PPARgamma; at 8 µM; stronger effect = higher value
[11] = molecular target: Peroxisome proliferator-activated receptor gamma (Homo sapiens) (UniProt P37231); test: retest of SRC-1 recruitment enhancers for PPARgamma – biochemical, confirmation (AID 1300; in the data active means activation above about 20%;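 further: 0% = vehicle wells and 100% = reference agonist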); details: PPARgamma–SRC-1 coactivator recruitment biochemical assay; at 8 µM; stronger effect = higher value
[12] = molecular target: Peroxisome proliferator-activated receptor gamma (Homo sapiens) + Nuclear receptor coactivator 3 (Homo sapiens) (UniProt P37231+Q9Y6Q9); test: agonists promoting SRC-3 binding to PPARgamma – biochemical, confirmation (AID 1301; in the data active means activation above about 24%;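 further: 0% = vehicle wells and 100% = reference agonist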); details: biochemical PPARgamma-SRC-3 coactivator recruitment, agonist mode; at 8 µM; stronger effect = higher value
[13] = potentiators of IFN-gamma STAT1 reporter activity – cell-based, HTS, luciferase reporter, confirmation (AID 1262;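 active means activation above a set limit carried over from the earlier primary STAT1 screen, cut at about 140% in these data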;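 further: simple ratio to median IFN-gamma plus DMSO wells so 0% means no light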); details: NIH 3T3 STAT1-luciferase reporter, IFN-gamma potentiation, luminescence; at 5.7 µM; stronger effect = higher value; 100% = IFN-gamma EC80 alone, no compound
[14] = enhancement of NF-kB transcriptional signalling – cell-based, HEK293T, luciferase luminescence, TNF-alpha, counter-screen for STAT1 activator project (AID 1306;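 active means activation above the mean of solvent-only control wells plus 3 SD, set per campaign, cut at about 130% in these data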;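 further: TNF-alpha given at a submaximal dose yielding about 80% of full reporter signal; values are well signal over median control so 100% means no change and 0% no light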); details: HEK293T NF-kB luciferase reporter, TNF-alpha stimulated, at 5.7 µM, stronger effect = higher value, 100% = TNF-alpha with vehicle only
[15] = molecular target: Signal transducer and activator of transcription 3 (Homo sapiens) (UniProt P40763); test: enhancers of IL-6 STAT3 transcription – U3A cells, luciferase, luminescence, counter-screen for STAT1 activator project, confirmation (AID 1316;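 active means activation above the solvent-only control well mean plus 3 SD, set per plate batch, cut at about 110% in these data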;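 further: 0% = no luminescence and 100% = median IL-6 plus DMSO wells; higher means more STAT3 reporter activation so hits are non-selective activators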); details: U3A cells STAT3-luciferase reporter, IL-6, luminescence; at 5.7 µM; stronger effect = higher value; 100 = IL-6 alone, no compound effect; cells lack STAT1
[16] = reduced OD of T4-infected AddAB+ E. coli – absorbance, E. coli V3065, T4 phage, triplicate, AddAB inhibitor project, confirmation (AID 488942;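 active means mean inhibition above a set limit taken from the earlier primary screen, cut at about 13% in these data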;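 further: higher means less bacterial growth since AddAB block lets phage replicate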); details: E. coli V3065 expressing H. pylori AddAB, at 11.9 µM, stronger effect = higher value, T4 phage with gene 2 nonsense mutations
[17] = reduced OD of phage-infected RecBCD+ V66 E. coli – absorbance, mutant T4 phage, counter-screen for AddAB inhibitor project (AID 488955;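 active means mean inhibition above the mean of solvent-only control wells plus 3 SD, cut at about 4% in these data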;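 further: optical density read after an 18 h incubation at 37 °C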); details: OD growth, at 11.9 µM, stronger effect = higher value
[18] = bacterial growth inhibitors – absorbance, counter-screen for AddAB inhibitor project, confirmation (AID 488956; in the data active means inhibition above about 25%); details: bacterial viability, absorbance (AddAB counterscreen); at 11.9 µM; stronger effect = higher value
[19] = reduced OD of V66 E. coli with T4 gene 2 phage – absorbance, RecBCD inhibitor project, confirmation (AID 651982;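 active means mean inhibition over triplicates exceeding the hit threshold derived in the original primary screen, cut at about 11% in these data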); details: E. coli V66 + T4 2- phage, growth OD; at 11.9 µM; stronger effect = higher value
[20] = bacterial growth inhibition – absorbance, high throughput, counter-screen for RecBCD inhibitor project (AID 651983; in the data active means inhibition above about 20%;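 further: E. coli strain V66 grown with compound alone and no phage infection; 0% = bacteria with DMSO vehicle only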); details: E. coli viability, absorbance (OD) growth; at 11.9 µM; stronger effect = higher value
[21] = reduced optical density, T4-challenged addAB+ bacteria – absorbance, E. coli V3065, T4 phage, counter-screen for RecBCD inhibitor project, confirmation (AID 651984;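 active means mean inhibition above the solvent-only control wells' mean plus 3 SD, cut at about 22% in these data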;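 further: higher means less bacterial growth from phage killing when AddAB is blocked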); details: E. coli expressing H. pylori AddAB + T4 phage, OD growth; at 11.9 µM; stronger effect = higher value; gene 2 mutant T4, recBCD-deleted host
[22] = molecular target: Galanin receptor type 2 (Homo sapiens) (UniProt O43603); test: blockers of human galanin receptor 2 – cell-based, confirmation (AID 866; in the data active means inhibition above about 27%;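 further: cells stimulated with galanin at about its EC80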); details: GALR2-expressing cells, antagonist mode, at 4 µM, stronger effect = higher value
[23] = nonspecific BLA reporter inhibition – CHO NFAT-bla cells, FRET readout, counter-screen for GALR2 antagonist project, confirmation (AID 867;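 active means inhibition above the mean inhibition across tested compounds plus 3 SD, cut at about 27% in these data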;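 further: 0% = 500 nM thapsigargin stimulated wells and 100% = unstimulated BSA only wells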); details: beta-lactamase FRET, thapsigargin-stimulated, at 4.2 µM, stronger effect = higher value
[24] = molecular target: Serine protease HTRA1 (Homo sapiens) (UniProt Q92743); test: confirming inhibition of human HTRA1 – biochemical, fluorescence polarization, confirmation (AID 540248;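 active means mean inhibition over three repeats above a set limit taken from the earlier primary screen, cut at about 37% in these data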;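 further: 0% = HTRA1 with DMSO and 100% = wells lacking HTRA1; inhibitors block probe binding so polarization drops and inhibition rises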); details: recombinant HTRA1, FP-rhodamine activity-based probe, at 5.96 µM, stronger effect = higher value
[25] = molecular target: Toll-like receptor 9 (Homo sapiens) (UniProt Q9NR96); test: disruptors of TLR9 binding to MyD88 – cell-based, CHO, BLA complementation, fluorescence, triplicate, confirmation (AID 540250;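 active means mean inhibition across three repeats above about 21% taken from the earlier screen, limit read from the data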;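 further: blue over green emission ratio reports constitutive TLR9 MyD88 association via BLA complementation; 0% = DMSO vehicle wells and 100% = clavulanate BLA inhibitor wells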); details: CCF4 FRET ratio, at 4.98 µM, stronger effect = higher value
[26] = BLA reporter readout interference – cell-based, fluorescence, artefact control for TLR9-MyD88 binding inhibitor project (AID 540251;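 active means mean inhibition above a 50% cutoff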;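 further: counterscreen of TLR9-MyD88 hits on CMV-driven BLA in CHO-K1 cells; 0% = DMSO alone and 100% = clavulanate blocking BLA; higher means less blue over green ratio so more BLA blockade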); details: CHO-BLA cells, CCF4 FRET ratio, at 4.98 µM, stronger effect = higher value
[27] = CHO cell viability loss – luminescence, single concentration, cytotoxicity control for TLR9-MyD88 binding inhibitor project (AID 588336; in the data active means inhibition above about 11%); details: TLR9-MyD88 CHO cells cytotoxicity, at 4.98 µM, stronger effect = higher value
[28] = molecular target: Receptor-interacting serine/threonine-protein kinase 2 (Homo sapiens) (UniProt O43353); test: inhibitors of RIPK2 association with NOD2 – fluorescence, CHO cells, BLA complementation, triplicate, confirmation (AID 624370;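 active means mean inhibition across replicates above a set limit taken from the earlier primary screen, cut at about 21% in these data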;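 further: 0% = DMSO-only wells and the high end = clavulanate BLA-blocked wells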); details: CCF4 FRET, at 4.98 µM, stronger effect = higher value
[29] = BLA reporter readout interference – cell-based, CHO-K1 CMV-bla, CCF4 FRET, fluorescence, artefact control for NOD2-RIPK2 interaction inhibitor project, confirmation (AID 624371;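 active means mean inhibition above the low-control mean inhibition plus three low-control SD, cut at about 11% in these data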;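 further: 0% = DMSO only wells and 100% = clavulanate high control wells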); details: CCF4 FRET ratio, counterscreen, at 4.98 µM, stronger effect = higher value
[30] = molecular target: (Lyso)-N-acylphosphatidylethanolamine lipase (Mus musculus) (UniProt Q8VD66); test: mouse ABHD4 hydrolase blockers, triplicate – biochemical, fluorescence polarization, confirmation (AID 720658;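 active means mean inhibition across replicates above the hit cutoff set in the primary screen, cut at about 30% in these data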;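 further: 0% = wild-type ABHD4 with DMSO and 100% = catalytically dead S159A mutant with DMSO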); details: purified mABHD4, FP-Rh probe fluorescence polarization; at 8.92 µM; stronger effect = higher value
Sequence of (Lyso)-N-acylphosphatidylethanolamine lipase (Mus musculus) (Q8VD66 whole entry, looked up): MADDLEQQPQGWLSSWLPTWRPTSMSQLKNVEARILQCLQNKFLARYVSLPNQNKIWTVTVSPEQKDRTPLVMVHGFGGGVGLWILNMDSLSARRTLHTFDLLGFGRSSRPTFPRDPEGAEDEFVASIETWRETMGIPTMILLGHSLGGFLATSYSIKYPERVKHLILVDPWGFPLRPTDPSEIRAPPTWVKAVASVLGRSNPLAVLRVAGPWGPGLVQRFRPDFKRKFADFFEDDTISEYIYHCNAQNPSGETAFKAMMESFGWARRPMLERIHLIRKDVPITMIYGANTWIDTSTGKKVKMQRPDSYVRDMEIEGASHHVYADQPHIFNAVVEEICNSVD

Sequence of Peroxisome proliferator-activated receptor gamma (Homo sapiens) (P37231 whole entry, looked up): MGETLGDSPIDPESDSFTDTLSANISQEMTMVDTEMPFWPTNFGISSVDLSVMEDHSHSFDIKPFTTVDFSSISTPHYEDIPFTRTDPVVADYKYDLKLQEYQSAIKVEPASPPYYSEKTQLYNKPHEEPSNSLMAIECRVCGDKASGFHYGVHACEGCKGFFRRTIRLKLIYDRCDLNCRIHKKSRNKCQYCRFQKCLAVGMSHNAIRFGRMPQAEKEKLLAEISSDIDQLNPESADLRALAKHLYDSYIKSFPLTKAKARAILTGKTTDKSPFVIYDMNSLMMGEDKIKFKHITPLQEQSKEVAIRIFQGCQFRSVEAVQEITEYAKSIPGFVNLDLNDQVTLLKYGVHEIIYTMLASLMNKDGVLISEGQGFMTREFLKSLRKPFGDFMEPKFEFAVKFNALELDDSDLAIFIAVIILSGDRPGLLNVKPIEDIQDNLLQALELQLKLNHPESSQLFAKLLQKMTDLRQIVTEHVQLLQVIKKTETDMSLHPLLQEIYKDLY
Sequence of Toll-like receptor 9 (Homo sapiens) (Q9NR96 whole entry, looked up): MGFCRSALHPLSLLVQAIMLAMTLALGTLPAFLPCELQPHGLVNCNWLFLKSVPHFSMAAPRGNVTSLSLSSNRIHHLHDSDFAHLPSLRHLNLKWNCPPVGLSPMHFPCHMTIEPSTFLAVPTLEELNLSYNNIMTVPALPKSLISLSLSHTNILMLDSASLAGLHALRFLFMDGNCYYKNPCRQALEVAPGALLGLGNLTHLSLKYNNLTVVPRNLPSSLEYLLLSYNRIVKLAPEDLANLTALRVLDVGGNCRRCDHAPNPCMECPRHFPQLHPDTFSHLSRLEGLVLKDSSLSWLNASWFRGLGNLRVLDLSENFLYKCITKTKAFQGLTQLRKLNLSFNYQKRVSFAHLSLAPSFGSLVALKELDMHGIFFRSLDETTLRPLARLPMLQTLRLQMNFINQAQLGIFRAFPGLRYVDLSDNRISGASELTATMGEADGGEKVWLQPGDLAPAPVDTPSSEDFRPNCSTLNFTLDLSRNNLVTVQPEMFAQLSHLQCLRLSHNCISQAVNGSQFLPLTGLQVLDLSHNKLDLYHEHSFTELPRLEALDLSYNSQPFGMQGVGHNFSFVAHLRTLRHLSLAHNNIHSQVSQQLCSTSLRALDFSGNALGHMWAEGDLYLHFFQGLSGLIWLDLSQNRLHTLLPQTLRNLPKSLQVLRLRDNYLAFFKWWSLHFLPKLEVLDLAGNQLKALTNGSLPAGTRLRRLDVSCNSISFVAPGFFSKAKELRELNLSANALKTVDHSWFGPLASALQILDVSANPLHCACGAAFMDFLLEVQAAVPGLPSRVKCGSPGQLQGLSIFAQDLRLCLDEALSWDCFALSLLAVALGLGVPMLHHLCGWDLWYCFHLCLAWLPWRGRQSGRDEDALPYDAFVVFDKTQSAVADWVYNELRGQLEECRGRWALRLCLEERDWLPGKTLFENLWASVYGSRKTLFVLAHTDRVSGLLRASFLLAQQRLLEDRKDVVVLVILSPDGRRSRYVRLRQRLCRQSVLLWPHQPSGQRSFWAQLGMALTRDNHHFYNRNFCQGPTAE
Sequence of Receptor-interacting serine/threonine-protein kinase 2 (Homo sapiens) (O43353 whole entry, looked up): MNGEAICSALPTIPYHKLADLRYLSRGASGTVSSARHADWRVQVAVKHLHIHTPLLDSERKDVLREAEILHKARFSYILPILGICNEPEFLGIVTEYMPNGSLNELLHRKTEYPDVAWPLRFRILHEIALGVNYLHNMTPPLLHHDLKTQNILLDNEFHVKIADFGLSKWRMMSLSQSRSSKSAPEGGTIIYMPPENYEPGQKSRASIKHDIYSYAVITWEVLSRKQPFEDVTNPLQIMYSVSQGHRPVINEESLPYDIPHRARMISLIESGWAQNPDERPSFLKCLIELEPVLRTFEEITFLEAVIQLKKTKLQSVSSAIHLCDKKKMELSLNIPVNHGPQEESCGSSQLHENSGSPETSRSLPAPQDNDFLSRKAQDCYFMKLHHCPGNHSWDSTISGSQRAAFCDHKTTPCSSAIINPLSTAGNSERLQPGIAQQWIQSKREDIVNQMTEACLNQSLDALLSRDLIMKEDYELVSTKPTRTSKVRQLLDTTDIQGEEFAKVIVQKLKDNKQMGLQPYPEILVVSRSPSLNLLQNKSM
Sequence of Oxysterols receptor LXR-beta (Homo sapiens) (P55055 whole entry, looked up, the tested form may be a part): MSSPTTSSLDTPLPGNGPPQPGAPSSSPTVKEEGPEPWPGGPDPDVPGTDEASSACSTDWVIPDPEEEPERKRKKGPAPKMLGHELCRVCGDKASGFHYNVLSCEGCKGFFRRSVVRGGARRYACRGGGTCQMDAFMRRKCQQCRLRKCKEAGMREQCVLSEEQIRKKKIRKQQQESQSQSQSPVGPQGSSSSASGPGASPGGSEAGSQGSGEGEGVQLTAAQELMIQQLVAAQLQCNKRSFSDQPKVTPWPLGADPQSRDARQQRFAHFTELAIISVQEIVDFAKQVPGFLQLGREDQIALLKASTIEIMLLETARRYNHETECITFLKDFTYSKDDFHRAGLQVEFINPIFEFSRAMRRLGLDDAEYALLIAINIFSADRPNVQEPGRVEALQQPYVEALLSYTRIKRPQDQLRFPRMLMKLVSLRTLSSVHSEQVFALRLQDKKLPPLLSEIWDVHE
Sequence of Glutathione S-transferase omega-1 (Homo sapiens) (P78417 whole entry, looked up): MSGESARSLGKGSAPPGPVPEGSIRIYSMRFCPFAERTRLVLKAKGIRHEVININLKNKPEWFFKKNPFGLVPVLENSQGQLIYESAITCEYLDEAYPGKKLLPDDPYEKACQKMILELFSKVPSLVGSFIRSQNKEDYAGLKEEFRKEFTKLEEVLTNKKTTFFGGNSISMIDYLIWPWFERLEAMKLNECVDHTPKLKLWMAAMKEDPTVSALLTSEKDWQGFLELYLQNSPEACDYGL
Sequence of Galanin receptor type 2 (Homo sapiens) (O43603 whole entry, looked up): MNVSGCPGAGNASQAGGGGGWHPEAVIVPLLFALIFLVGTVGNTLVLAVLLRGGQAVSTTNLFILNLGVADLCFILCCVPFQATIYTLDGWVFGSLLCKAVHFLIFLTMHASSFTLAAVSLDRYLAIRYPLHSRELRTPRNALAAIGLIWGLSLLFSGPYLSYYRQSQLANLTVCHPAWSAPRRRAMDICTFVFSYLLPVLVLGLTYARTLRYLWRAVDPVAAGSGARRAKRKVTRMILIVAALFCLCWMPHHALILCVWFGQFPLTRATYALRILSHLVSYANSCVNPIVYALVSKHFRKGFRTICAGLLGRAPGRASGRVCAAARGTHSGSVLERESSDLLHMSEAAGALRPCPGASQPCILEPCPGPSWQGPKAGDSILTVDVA

CC(C)Cn1c(N)c(C(=O)NCc2cccs2)c2nc3ccccc3nc21
inactive: inhibition [1] -4.29% | activation [2] 3.66% | inhibition [3] -13.3% | inhibition [4] -3.17%

Cc1ccc(C(=O)N/C(=C/c2cccs2)C(=O)N2CCCCC2)cc1
inactive: activation [2] -0.16% | inhibition [3] 0.87% | inhibition [4] 0.33%

CC(=O)OCC1(O)CC23CCC4c5ccoc5CCC4(C)C2CCC1C3 (stereo unspecified)
inactive: activation [2] 0.06% | inhibition [3] -0.26% | inhibition [4] 9.45%

c1ccc(C2=Nc3cccc4cccc(c34)N2)cc1
inactive: inhibition [5] 6.39% | activation [6] -0.31% | activation [7] 3.48% | activation [2] 4.54% | inhibition [3] -16.1% | inhibition [4] 8.24%

CC(=NCc1ccc2c(c1)OCO2)C1=C(O)c2ccccc2C1=O
inactive: activation [2] 0.56% | inhibition [3] -2.08% | inhibition [4] -0.38%

CCN(CC)c1ccc2oc(=O)c(C)nc2c1
inactive: inhibition [8] 4.42% | inhibition [9] 4.01% | activation [10] 7.05% | activation [11] 6.29% | activation [12] 3.97%

O=C(c1ccc(Cl)cc1)c1cnc(Nc2ccccc2)s1
active: inhibition [9] 29.5%
inactive: inhibition [8] 9.98%

O=C(Nc1ccc(Cl)cn1)c1cnn2cccnc12
inactive: activation (% of control) [14] 128%
active: activation (% of control) [13] 171% | activation (% of control) [15] 111%

C=CC1=C(C(=O)O)N2C(=O)[C@@H](NC(=O)/C(=N\OCC(=O)O)c3csc(N)n3)[C@H]2SC1
inactive: inhibition [3] -430%
active: inhibition [16] 103% | inhibition [17] 103% | inhibition [18] 104% | inhibition [19] 102% | inhibition [20] 104% | inhibition [21] 104% | activation [2] 85.5% | inhibition [4] 62.9%

CCc1ccc2c(c1)C1(NN=C(c3ccccc3)S1)C(=O)N2 (stereo unspecified)
active: inhibition [24] 63.9%
inactive: inhibition [22] 24.4% | inhibition [23] 24.7% | inhibition [8] 13.3% | inhibition [9] 19.7%

CCN(CC)CCCC(C)n1c2nc(=O)[nH]c(=O)c-2nc2cc(Cl)ccc21 (stereo unspecified)
active: inhibition [28] 38.1% | inhibition [29] 40% | inhibition [30] 44.4% | inhibition [4] 59.8%
inactive: inhibition [25] 12.3% | inhibition [26] 14.8% | inhibition [27] -0.12% | activation [2] 2.04% | inhibition [3] -7.01%

O=C1C=CC(=O)N1c1ccc(N2CCCCC2)cc1
inactive: inhibition [30] 17.5% | activation [2] 1.69% | inhibition [3] -8.48% | inhibition [4] 5.47%
